According to PubChem BioAssay AID1445 (SRMLSC, 2008):
The whole screen tested about 220,000 compounds, of which about 910 (0.41%) were called active.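 The calls were made as follows: active = primary inhibition above the hit cutoff, then over 50% inhibition at one or more dose response concentrations (cut at about 23% in these data, passing the limit was not always enough); inconclusive = conflicting primary data, or primary hits not chosen for dose response; inactive = low primary inhibition, or under 50% at every dose.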 For the sample, actives were picked, then their nearest neighbours and some compounds at random. Measured potencies and affinities stand elsewhere.

These compounds were tested against Aminopeptidase N (Plasmodium falciparum (isolate 3D7)) (UniProt O96935) (assay: P. falciparum M1AAP inhibitors, biochemical, fluorogenic H-Leu-NHMec substrate, 1536-well (AID 1445;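 also: plate controls were DMSO full reaction for no effect and no enzyme background for full effect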)). Details: recombinant M1AAP, H-Leu-NHMec fluorogenic kinetic assay; at 30 µM, hits give high values unless noted.
Sequence of Aminopeptidase N (Plasmodium falciparum (isolate 3D7)) (O96935 whole entry, looked up): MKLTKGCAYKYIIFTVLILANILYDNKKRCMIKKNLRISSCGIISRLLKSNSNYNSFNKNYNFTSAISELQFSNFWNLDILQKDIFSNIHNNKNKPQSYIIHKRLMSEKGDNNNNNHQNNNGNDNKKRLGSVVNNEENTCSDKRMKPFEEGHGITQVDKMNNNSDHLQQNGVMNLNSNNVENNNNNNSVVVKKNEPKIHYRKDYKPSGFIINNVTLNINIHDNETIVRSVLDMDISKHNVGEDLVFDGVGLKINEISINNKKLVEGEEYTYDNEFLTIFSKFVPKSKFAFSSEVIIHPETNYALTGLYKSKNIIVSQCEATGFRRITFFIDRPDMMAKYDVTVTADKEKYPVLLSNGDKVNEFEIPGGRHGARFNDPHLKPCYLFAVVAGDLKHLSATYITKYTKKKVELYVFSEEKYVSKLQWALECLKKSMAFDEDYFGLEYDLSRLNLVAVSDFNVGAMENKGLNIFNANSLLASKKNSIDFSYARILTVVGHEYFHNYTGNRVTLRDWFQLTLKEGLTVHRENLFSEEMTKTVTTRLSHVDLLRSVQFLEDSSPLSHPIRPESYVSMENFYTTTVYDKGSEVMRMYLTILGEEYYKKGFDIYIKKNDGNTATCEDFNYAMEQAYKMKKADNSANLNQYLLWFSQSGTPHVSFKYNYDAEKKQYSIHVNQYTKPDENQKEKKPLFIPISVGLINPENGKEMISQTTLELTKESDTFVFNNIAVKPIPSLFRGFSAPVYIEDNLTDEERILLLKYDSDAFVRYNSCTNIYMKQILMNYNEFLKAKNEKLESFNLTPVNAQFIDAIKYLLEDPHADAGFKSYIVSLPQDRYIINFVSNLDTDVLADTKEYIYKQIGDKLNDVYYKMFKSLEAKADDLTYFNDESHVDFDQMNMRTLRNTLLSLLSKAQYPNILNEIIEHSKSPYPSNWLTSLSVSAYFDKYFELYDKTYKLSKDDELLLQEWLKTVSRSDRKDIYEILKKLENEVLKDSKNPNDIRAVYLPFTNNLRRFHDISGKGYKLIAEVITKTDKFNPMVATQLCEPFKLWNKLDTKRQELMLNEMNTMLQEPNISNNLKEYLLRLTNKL

inhibition, inactive:
CSc1cccc(NC(=S)N2CCC(N(C)C3CCCCCC3)CC2)c1 5.52%
COc1ccc(C(=O)Nc2cccc(OC)c2)cc1 1.64%
Cc1nc(S/C(=C/c2ccc(-c3ccc(Cl)cc3)o2)C(=O)O)n[nH]1 -6.28%
O=C(Nc1ccc2nn(-c3ccccc3)nc2c1)c1cccs1 -15.1%
CC(C)(C)NC(=O)Cn1c(-c2nonc2N)nc2ccccc21 8.2%
O=C(CN1CCOCC1)NNc1nc(-c2ccccc2)c2cc(Br)ccc2n1 20.7%
CCOC(=O)N1CCN(C(=O)C(=O)NNC(=O)COc2ccc(Cl)c(C)c2)CC1 3.22%
COc1cc(C)nc(N2CCCC(C(=O)Nc3cccc(Cl)c3Cl)C2)n1 (stereo unspecified) 1.36%
c1ccc(C2=Nn3c(nnc3-c3ccco3)SC2)cc1 7.07%
O=C(O)CSc1nnc(-c2ccccc2O)n1Cc1ccccc1 6.98%
CC(=O)NS(=O)(=O)c1ccc(N=c2ssc3c2-c2cc(C)ccc2NC3(C)C)cc1 9.04%
CSc1ncc(Cl)c(C(=O)Nc2nnc(SC/C=C/c3ccccc3)s2)n1 30%
CS(=O)(=O)N1CCCC(C(=O)c2cccc(Cl)c2)C1 (stereo unspecified) -1.4%
Nc1ccc(-c2ccc(C(=O)O)s2)cn1 28.6%
CCOc1ccc(N2C(=O)c3ccccc3C2=O)cc1 -0.53%
O=C(NN=C1CCN(Cc2ccccc2)CC1)c1ccccc1O 8.75%
CC(C)Oc1ccc(NC(N)=O)cc1 4.7%
C[C@H](NC(=O)c1ccco1)C(=O)Nc1ccc(S(=O)(=O)N2CCCC2)cc1 -6.98%
O=C1CCn2nc(-c3ccc(Cl)cc3)cc2N1 0.78%
Cc1ccc(Oc2cc(NC(=O)CCCn3nc([N+](=O)[O-])c(Cl)c3C)cc([N+](=O)[O-])c2)cc1 2.94%
CC(Cc1cccs1)NC(=S)Nc1ccc(Cl)c(Cl)c1 (stereo unspecified) -3.88%
O=C(CS)Nc1ccc2ccccc2c1 6.21%
CCn1c(O)c(N=NC(=O)Cn2ccc(C(F)(F)F)n2)c2ccccc21 5.05%
CCc1nnc(NS(=O)(=O)c2ccc(NC(=S)NC(=O)/C=C/c3ccccc3)cc2)s1 13.3%
COc1ccc(C2NC(=S)NC(C)=C2C(=O)N2CCOCC2)cc1 (stereo unspecified) 0.92%
O=C1C(C2=NC(C(=O)O)C3C(=O)N(c4ccccc4)C(=O)C23)=C(O)c2ccccc21 (stereo unspecified) 10.7%
